Structures can show the parent of a compound that is named as a salt.
Tests used:
Assay in all cases: Euclidean distance of Cell Painting phenotypic profile (signed KS, 77 features) to DMSO centroid (dimensionless distance); 5 or 10 uM (library dependent); higher = stronger phenotypic change vs DMSO (phenoactivity)
Conditions in all cases: 48 h
786-O = test system: 786-O
In short: (§1)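 Five cancer lines and a healthy fibroblast line received library compounds at 10 or 5 uM (library-dependent, 0.1% DMSO final) for 48 h. Stained cells were imaged confocally at 20X (9 fields/well). Harmony extracted 77 features, each scored as a signed Kolmogorov-Smirnov statistic against same-plate vehicle wells. Profiles were plate-position corrected, correlation-weighted and replicate-averaged at the top dose. Phenoactivity is the Euclidean distance from each profile to the median vehicle profile.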

A549 = test system: A549
In short: as §1

DU145 = test system: DU145
In short: as §1

FB = test system: FB
In short: as §1

HEPG2 = test system: HEPG2
In short: as §1

OVCAR4 = test system: OVCAR4
In short: as §1

| SMILES | Euclidean distance (786-O) | Euclidean distance (A549) | Euclidean distance (DU145) | Euclidean distance (FB) | Euclidean distance (HEPG2) | Euclidean distance (OVCAR4) |
| --- | --- | --- | --- | --- | --- | --- |
| Cl.NCCCC[C@H](N)C(=O)O [L-Lysine hydrochloride] | 0.954 | 1.04 | 0.836 | 0.872 | 1.27 | 0.646 |
| O=C(Oc1ccccc1C(=O)O)c1ccccc1O [Sasapyrine] | 0.578 | 0.394 | 0.556 | 0.969 | 0.413 | 1.18 |
| CCOc1ccc(Cc2cc([C@@H]3O[C@H](CO)[C@@H](O)[C@H](O)[C@H]3O)ccc2Cl)cc1 [Dapagliflozin] | 1.1 | 1.19 | 1.1 | 1.39 | 0.432 | 1.01 |
| CNC1CCCN(c2c(F)cc3c(=O)c(C(=O)O)cn(C4CC4)c3c2OC)C1 (stereo not drawn) [Balofloxacin Dihydrate] | 0.976 | 0.602 | 0.831 | 1.09 | 1.13 | 1.02 |
| COc1cc(CCc2cc(NC(=O)c3ccc(N4CC(C)NC(C)C4)cc3)n[nH]2)cc(OC)c1 (stereo not drawn) | 1.7 | 1.94 | 1.5 | 3.59 | 2.79 | 1.46 |
| Nc1nc(=O)c2nc(CNc3ccc(C(=O)N[C@@H](CCC(=O)O)C(=O)O)cc3)cnc2[nH]1 [Folic acid] | 1.19 | 0.776 | 0.987 | 0.817 | 0.743 | 1.25 |
| CC(=O)NS(=O)(=O)c1ccc(N)cc1 [Sulfacetamide Sodium] | 1.12 | 0.648 | 1.22 | 0.694 | 0.673 | 1.05 |
| CCC(=O)O[C@]1(C(=O)SCF)[C@H](C)C[C@H]2[C@@H]3C[C@H](F)C4=CC(=O)C=C[C@]4(C)[C@@]3(F)[C@@H](O)C[C@@]21C [Fluticasone propionate] | 1.77 | 2.26 | 2.6 | 1.83 | 0.813 | 1.61 |
| CN(C)CCCN1c2ccccc2CCc2ccc(Cl)cc21 [Clomipramine HCl] | 1.08 | 0.845 | 1.4 | 1.93 | 1.92 | 1.77 |
| O=C(/C=C/c1ccc(O)c(O)c1)OCCc1ccccc1 [Caffeic Acid Phenethyl Ester] | 1.43 | 2.31 | 1.1 | 1.78 | 1.71 | 1.18 |
| CN1C(C(=O)Nc2ccccn2)=C(O)c2sccc2S1(=O)=O [Tenoxicam] | 0.866 | 1.16 | 1.02 | 0.733 | 2.05 | 1.22 |
| N#C/C(=C\c1ccc(O)c(O)c1)C(=O)NCc1ccccc1 [AG-490 (Tyrphostin B42)] | 1.55 | 1.52 | 1.17 | 1.34 | 0.804 | 0.729 |
| CC1(C)CC(Oc2ccc(-c3ccc(-c4cn[nH]c4)cc3O)nn2)CC(C)(C)N1 [Branaplam (LMI070)] | 2.88 | 2.86 | 4.33 | 3.24 | 3.03 | 3.09 |
| CCNC(=O)[C@@H]1CCCN1C(=O)[C@H](CCCNC(=N)N)NC(=O)[C@H](CC(C)C)NC(=O)[C@@H](CC(C)C)NC(=O)[C@H](Cc1ccc(O)cc1)NC(=O)[C@H](CO)NC(=O)[C@H](Cc1c[nH]c2ccccc12)NC(=O)[C@H](Cc1c[nH]cn1)NC(=O)[C@@H]1CCC(=O)N1 [Leuprorelin Acetate] | 1.85 | 1 | 1.17 | 0.933 | 0.582 | 0.958 |
| CC(=O)c1cc([N+](=O)[O-])c(Sc2ccc(F)cc2F)s1 | 0.453 | 0.953 | 0.697 | 0.781 | 2.06 | 1.97 |
| O=C(O)CC(O)(CC(=O)O)C(=O)O [Citric acid] | 0.88 | 0.725 | 1.02 | 0.899 | 0.774 | 0.991 |
| COc1ccc2cc(C(=O)O)ccc2c1 [6-Methoxy-2-naphthoic acid] | 0.861 | 0.63 | 0.683 | 1.15 | 0.634 | 1.19 |
| CN(C)CC(c1ccc(O)cc1)C1(O)CCCCC1 (stereo not drawn) [Desvenlafaxine] | 0.678 | 0.707 | 0.899 | 0.932 | 0.34 | 1.95 |
| OCC1OC(OC2OC(CO)C(O)C(O)C2O)C(O)C(O)C1O [D-(+)-Trehalose Anhydrous] | 1.42 | 1.05 | 1.04 | 1.26 | 0.946 | 0.855 |
| CC(=O)O[C@@]12CO[C@@H]1C[C@H](O)[C@@]1(C)C(=O)[C@H](O)C3=C(C)[C@@H](OC(=O)[C@H](O)[C@@H](NC(=O)OC(C)(C)C)c4ccccc4)C[C@@](O)([C@@H](OC(=O)c4ccccc4)[C@H]21)C3(C)C [Docetaxel] | 3.54 | 2.71 | 3.65 | 2.64 | 2.16 | 2.64 |
| CO/N=C(\C(=O)N[C@@H]1C(=O)N2C(C(=O)O)=C(CSc3nnnn3C)CS[C@H]12)c1csc(N)n1 [Cefmenoxime hydrochloride] | 0.657 | 0.643 | 1.22 | 0.686 | 0.775 | 0.594 |
| C=C(c1ccc(C(=O)O)cc1)c1cc2c(cc1C)C(C)(C)CCC2(C)C [Bexarotene] | 2.33 | 2 | 1.58 | 1.39 | 1.63 | 1.48 |
| O=c1cc(N2CCOCC2)oc2c(-c3cccc4c3sc3ccccc34)cccc12 | 3.24 | 2.66 | 2.15 | 3.31 | 2.73 | 1.93 |
